# PubChem BioAssay AID651658 (Broad Institute, 2012)
# “And” between values parts separate entries of the source, which are not always exact repeats. Identical values can stand only once. About 5,100 (1.5%) of roughly 340,000 compounds were called active. Many of the other results were omitted from the sample, so actives are more common in it than they were. Unmarked numbers belong to inactive results.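 How the source made its calls: active means mean Tm shift, scaled 0 neutral to 100 positive control, at about 1.3% or above, every replicate too (limit read from the data); inconclusive means no clear call, values can overlap the other calls; inactive means the rest.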
# Target: Fibroblast growth factor 22 (Homo sapiens) (UniProt Q9HCT0)
# Sequence (Q9HCT0 whole entry, looked up): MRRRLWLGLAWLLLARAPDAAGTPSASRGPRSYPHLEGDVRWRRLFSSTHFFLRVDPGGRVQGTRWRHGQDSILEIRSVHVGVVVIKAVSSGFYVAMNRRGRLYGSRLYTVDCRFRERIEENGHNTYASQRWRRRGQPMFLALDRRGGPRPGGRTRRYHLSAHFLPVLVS
# Assay: binders of human FGF22 protein, primary screen, FGF22 synaptogenesis inhibitor project, biophysical, thermal shift, single point (AID 651658)
# Conditions: recombinant FGF22 thermal shift, SYPRO orange fluorescence; at 9.99 µM; stronger effect = higher value; percent of sucrose octasulfate shift, DMSO zero
row,Structure (SMILES),"activity (Tm shift, normalised)"
1,CC1CCN(S(=O)(=O)c2ccc3c(c2)n(C)c(=O)n3C)CC1,0.113%
2,COc1ccc(NC(=O)Nc2ccc3c(c2)[C@@H]2C[C@@H](CC(=O)NCc4ccncc4)O[C@@H](CO)[C@@H]2O3)cc1,-0.189%
3,CC(=O)NC[C@H]1[C@H](c2ccccc2)[C@@H](CO)N1C(=O)Cc1cccnc1,-0.409%
4,O=C(Cc1cccs1)N/N=C/c1ccc(OCc2ccccc2)cc1,0.285%
5,O=S(=O)(N[C@@H]1CC[C@H](CCn2cc(C3(O)CCCC3)nn2)O[C@@H]1CO)c1ccc(Cl)cc1,-0.216%
6,O=c1ccnc(Nc2ccc(Cl)cc2)[nH]1,0.494%
7,COc1ccccc1NC(=O)N1[C@H](C#N)[C@H](c2ccccc2)[C@H]1CO,1.69% (active)
8,O=C(O)c1cccc(S(=O)(=O)Nc2ccc(O)cc2Sc2nc3ccccc3s2)c1,15.9% (active)
9,CO[C@H]1CC[C@@H]2CCOc3c(C#N)cccc3C(=O)N(C)CCCC(=O)N(C)C[C@@H]1O2,0.064%
10,O=C(Nc1cccc(Cl)c1)c1cc([N+](=O)[O-])ccc1N1CCN(CCO)CC1,0.039%
11,O=C(CCN1CCCCC1)N[C@H]1CC[C@H](CCNS(=O)(=O)c2ccc(F)cc2)O[C@@H]1CO,0.837%
12,O=S(=O)(Oc1ccccc1C(=S)N1CCOCC1)c1ccc(Cl)cc1,0%
13,CC(=O)Nc1ccc(S(=O)(=O)N(CCc2ccccc2)CC(=O)N/N=C/c2ccc(C(=O)O)cc2)cc1,1.76% (active)
14,C[C@H]1CN([C@@H](C)CO)C(=O)Cc2cc(NC(=O)Cn3cnnn3)ccc2O[C@H]1CN(C)Cc1ccc(C(=O)O)cc1,-0.049%
15,Cc1ccc(NC(=O)C(=O)NCC2CCN(C(=O)c3cccc([N+](=O)[O-])c3)CC2)cc1,0.238%
16,Cc1ccc(NNC(=O)c2cccs2)cc1Cl,-0.036%
17,CCC(=O)N1[C@@H](CO)[C@@H](c2ccccc2)C12CN(C(=O)Cc1ccccc1)C2,-0.201%
18,C[C@@H]1CN([C@H](C)CO)C(=O)c2cccc(NC(=O)c3nc4ccccc4s3)c2O[C@@H]1CN(C)C,0.121%
19,Cc1ccc(S(=O)(=O)Nc2ccc3c(c2)C(=O)N([C@H](C)CO)C[C@H](C)[C@@H](CN(C)C(=O)NC(C)C)OCCCC[C@@H](C)O3)cc1,0.879%
20,O=C(CN(CC1CCCO1)C(=O)CNS(=O)(=O)c1ccc(F)cc1)NCc1ccco1 (configuration not stated),43.2% (active)
21,COc1ccc(C(=O)COC(=O)COc2ccc(C)c(C)c2)cc1,0.002%
22,CNC(=O)C[C@@H]1CC[C@@H]2[C@@H](COc3ccc(NC(=O)c4ccc5c(c4)OCO5)cc3C(=O)N2C)O1,-0.015%
23,Cc1noc(C)c1S(=O)(=O)Nc1ccc2c(c1)CC(=O)N([C@@H](C)CO)C[C@@H](C)[C@H](CN(C)C)O2,-0.289%

row,Structure (SMILES),"activity (Tm shift, normalised)"
1,O=C(NN=Cc1ccc([N+](=O)[O-])cc1)C1CC1,-0.001%
2,CCC(=O)N1C[C@@H](C)[C@H](OC)CN(C)C(=O)c2ccc(NC(=O)NC(C)C)cc2OC[C@H]1C,-0.086%
3,CCc1cccc(NC(=O)O[C@H]2[C@H](OC(=O)Nc3ccccc3-c3ccccc3)[C@H](OC(=O)Nc3ccccc3-c3ccccc3)[C@@H](OC)O[C@@H]2CO)c1,-0.082%
4,COc1cccc(NC(=O)C/C(C)=N/NC(=O)C2CCCCC2)c1,-0.252%
5,Nc1nonc1-n1nnc(C(=O)N/N=C/C2CCCCC2)c1-c1ccccc1,0.34%
6,CCCC#Cc1cnc2c(c1)C(=O)N([C@H](C)CO)C[C@H](C)[C@H](CN(C)C(=O)c1cnccn1)O2,-0.197%
7,O=C(NCCN1CCOCC1)c1ccc2c(c1)N(Cc1cccc(Cl)c1)C(=O)c1ccccc1S2(=O)=O,-0.426%
8,CN(C)CCNC(=O)Cc1ccc([N+](=O)[O-])cc1,0.505%
9,O=C(Cc1ccc(Cl)cc1)NC1CCS(=O)(=O)C1 (configuration not stated),-0.305%
10,CO[C@H]1CN(C)C(=O)c2ccc(NC(=O)C3CCCC3)cc2OC[C@H](C)N(C(=O)CC2CC2)C[C@@H]1C,0.031%
11,COc1ccc(S(=O)(=O)N(C)C[C@H]2OCCCC[C@H](C)Oc3ccc(NC(=O)CCC(F)(F)F)cc3C(=O)N([C@@H](C)CO)C[C@@H]2C)cc1,0.44%
12,O=C(N/N=C/c1ccc(Cl)c(Cl)c1)c1ccc2nc[nH]c2c1,1.65% (active)
13,CN(C)C(=O)C[C@H]1CC[C@H](NC(=O)NC2CCCC2)[C@@H](CO)O1,-0.127%
14,O=C(Nc1nnc(-c2ccccc2F)s1)c1ccccc1F,2.31% (active)
15,CCc1nnc(NS(=O)(=O)c2ccc(NC(=O)c3cccc(OC(F)(F)C(F)F)c3)cc2)s1,1.64% (active)
16,CN(C)C(CNC(=O)Cc1ccc([N+](=O)[O-])cc1)c1ccccc1 (configuration not stated),42.9% (active)
17,Cc1ccccc1S(=O)(=O)N[C@H]1CC[C@@H](CCn2cc(Cc3ccccc3)nn2)O[C@H]1CO,-0.039%
18,O=C(c1ccccc1F)N1CC(=O)N2[C@H](C1)[C@H](c1ccc(-c3ccc(F)cc3)cc1)[C@@H]2CO,1.26% (active)
19,CN(c1ccccc1)S(=O)(=O)c1cc(C(=O)OCC(=O)N2CCN(C(=O)c3ccco3)CC2)ccc1Cl,43.1% (active)
20,Cc1nc2sc3c(c2c(=O)n1NC(=O)CCl)CCCC3,0.109%
21,CCCSc1ccc([C@H]2N[C@@](Cc3ccccc3)(C(=O)OC)[C@H]3C(=O)N(C)C(=O)[C@@H]23)cc1,0.041%
22,O=C(CN1C(=O)NC2(CCCC2)C1=O)Nc1cc(C(F)(F)F)ccc1N1CCOCC1,0.22%
23,Cc1ccccc1-c1ccc2c(c1)O[C@H](CN(C)C)[C@H](C)CN([C@@H](C)CO)S2(=O)=O,0.074%

row,Structure (SMILES),"activity (Tm shift, normalised)"
1,COCC(=O)Nc1ccc2c(c1)OC[C@H](C)N(C)C[C@@H](C)[C@@H](OC)CN(C)C2=O,38% (active)
2,COC(=O)[C@@H]1[C@@H](CO)[C@@H]2Cn3c(ccc(-c4ccccc4)c3=O)[C@@H]2N1C(=O)C1CC1,-0.013%
3,CC(C)NC(=O)N1[C@H](CNC(=O)CN(C)C)[C@@H](c2ccccc2)[C@@H]1CO,-0.154%
4,COc1ccccc1C(=O)Nn1cnnc1,0.115%
5,O=S(=O)(Nc1ccc2nc(N3CCOCC3)sc2c1)c1ccccc1,-0.216%
6,Cc1ccc(S(=O)(=O)Nc2nc(C)cc(-n3nc(C)cc3C)n2)cc1,0.134%
7,O=[N+]([O-])c1ccc(N2CCOCC2)cc1,-0.032%
8,CNC(=O)C[C@H]1CC[C@H]2[C@H](COc3ccc(NC(=O)c4cccc(F)c4)cc3C(=O)N2C)O1,-0.14% and 0.048%
9,Cc1cc(NC(=O)CCC(=O)N(CC(=O)NCC2CCCO2)c2ccccc2)no1 (configuration not stated),0.811%
10,COc1ccccc1NC(=O)N1C[C@@H](O)COC[C@H]2O[C@@H](CC(=O)NCc3ccccc3)CC[C@@H]21,-0.018%
11,N#Cc1c(NC(=O)C2CCCO2)sc2c1CCCCC2 (configuration not stated),0.476%
12,COc1ccccc1NC(=O)CN(c1ccccc1OC)S(=O)(=O)c1ccccc1,-0.013%
13,Cc1c(CCOC(=O)CC23CC4CC(CC(C)(C4)C2)C3)sc[n+]1Cc1ccc([N+](=O)[O-])cc1,-0.223%
14,Cc1nn(-c2ccccc2)c(Cl)c1/C=C/C(=O)c1ccc(O)cc1,-0.458%
15,COc1cccc(NC(=O)C[C@@H]2CC[C@H]3[C@@H](COc4ccc(NC(=O)C5CCOCC5)cc4C(=O)N3C)O2)c1,-0.165%
16,CC1(C)OC(=O)C(=CNC(CO)C(=O)O)C(=O)O1 (configuration not stated),43.2% (active)
17,CNC(=O)/C(C#N)=C/c1c(F)cccc1Cl,0.243%
18,C[C@@H]1CCCCO[C@@H](CN(C)C(=O)Nc2ccc(C(F)(F)F)cc2)[C@H](C)CN([C@@H](C)CO)C(=O)c2cc(N(C)C)ccc2O1,-1.45%
19,C[C@@H]1CN([C@H](C)CO)C(=O)Cc2cc(NC(=O)Nc3cccc4ccccc34)ccc2O[C@H]1CN(C)C(=O)Nc1ccc2c(c1)OCO2,-0.447%
20,CSc1ccccc1NC(=O)CN(C)CC(=O)Nc1cccc(Br)c1,-0.022%
21,N#Cc1cnn2cc(CCN3CCOCC3)c(-c3ccc(F)cc3)nc12,43.1% (active)
